Laboratory results from the supplement of paper PMC12067926.

system: Carnobacterium 1 (Carnobacterium gallinarum); assay: relative growth (AUC of 72 h growth curve relative to DMSO control, dAUC) (ratio); higher = more growth (less inhibition), active = hit call of the paper; conditions: 20 µM
Protocol: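 Environmental bacterial isolates (Iceland stream sediment and Silwood Park soil) and whole stream-sediment communities were grown in LB from a 1:100 dilution with each pesticide at 20 µM (1% DMSO). A600 was read hourly for 72 h and the area under a spline-fitted growth curve (AUC) was computed. dAUC is the mean AUC of 3 biological replicates divided by the mean AUC of the DMSO controls. Significance was tested by Dunnett's test against the DMSO control.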

Row | Structure (SMILES) | relative growth
1 | COCc1cnc(C2=NC(C)(C(C)C)C(=O)N2)c(C(=O)O)c1 (stereo not given) | 0.837 (inactive)
2 | O=C(O)c1nc(Cl)ccc1Cl | 0.925 (inactive)
3 | O=C(NC(=O)c1c(F)cccc1F)Nc1ccc(OC(F)(F)C(F)OC(F)(F)F)c(Cl)c1 (stereo not given) | 0.745 (inactive)
4 | CSc1nnc(C(C)(C)C)c(=O)n1N | 1.38 (inactive)
5 | CCCCCCCCCCCCNC(=N)N | 0.0114 (active)
6 | CCNc1nc(Cl)nc(NC(C)C)n1 | 1.18 (inactive)
7 | CC(C)(C)C(O)(CCc1ccc(Cl)cc1)Cn1cncn1 (stereo not given) | 0.864 (inactive)
8 | CS(=O)(=O)c1ccc(C(=O)C2C(=O)CCCC2=O)c([N+](=O)[O-])c1 | 1.44 (inactive)
9 | CS(=O)(=O)c1cc(C(F)(F)F)ccc1C(=O)c1cnoc1C1CC1 | 1.43 (inactive)
10 | Clc1ccc(C(c2ccc(Cl)cc2)C(Cl)(Cl)Cl)cc1 | 1.1 (inactive)
11 | N#CC(CCc1ccc(Cl)cc1)(Cn1cncn1)c1ccccc1 (stereo not given) | 0.805 (inactive)
12 | CCOC(=O)OC1=C(c2cc(C)ccc2C)C(=O)N[C@]12CC[C@@H](OC)CC2 | 1.17 (inactive)
13 | COP(=O)(NC(C)=O)SC (stereo not given) | 1.08 (inactive)
14 | Oc1ccccc1-c1ccccc1 | 0.744 (inactive)
15 | CN/C(=N/CC1CCOC1)N[N+](=O)[O-] (stereo not given) | 1.46 (inactive)
16 | CNC(=O)ON=C(C)SC | 1.18 (inactive)
17 | CCCCN(CCCC)SN(C)C(=O)Oc1cccc2c1OC(C)(C)C2 | 1.51 (inactive)
18 | COP(N)(=O)SC (stereo not given) | 0.69 (inactive)
19 | O=C(O)COc1ccc(Cl)cc1Cl | 1.06 (inactive)
20 | CC(C)N(C(=O)COc1nnc(C(F)(F)F)s1)c1ccc(F)cc1 | 1.04 (inactive)

Row | Structure (SMILES) | relative growth
21 | Cc1cc(C)c(C2=C(OC(=O)CC(C)(C)C)C3(CCCC3)OC2=O)c(C)c1 | 1.01 (inactive)
22 | CCC(=O)Nc1ccc(Cl)c(Cl)c1 | 0.897 (inactive)
23 | C/C(=N\C#N)N(C)Cc1ccc(Cl)nc1 | 1.32 (inactive)
24 | N#C/N=C1\SCCN1Cc1ccc(Cl)nc1 | 1.18 (inactive)
25 | N#Cc1c[nH]cc1-c1cccc2c1OC(F)(F)O2 | 1.07 (inactive)
26 | CNC(=O)Oc1cccc(/N=C/N(C)C)c1 | 0.892 (inactive)
27 | COc1cc(C)c(C(=O)c2c(OC)ccc(Br)c2C)c(OC)c1OC | 1.4 (inactive)
28 | CC1(C)[C@H](/C=C(\Cl)C(F)(F)F)[C@@H]1C(=O)OC(C#N)c1cccc(Oc2ccccc2)c1 (stereo not given in full) | 1.38 (inactive)
29 | CC1(C)C(C(=O)OC(C#N)c2cccc(Oc3ccccc3)c2)C1(C)C (stereo not given) | 1.18 (inactive)
30 | CCC(C)c1ccccc1OC(=O)NC (stereo not given) | 1.11 (inactive)
31 | CCOc1ccc(C(C)(C)COCc2cccc(Oc3ccccc3)c2)cc1 | 0.99 (inactive)
32 | COP(=S)(OC)Oc1ccc(SC)c(C)c1 | 1.08 (inactive)
33 | CN/C(=N\[N+](=O)[O-])NCc1cnc(Cl)s1 | 0.918 (inactive)
34 | Cc1cc(C)nc(Nc2ccccc2)n1 | 1.1 (inactive)
35 | CCc1nn(C)c(C(=O)NCc2ccc(Oc3ccc(C)cc3)cc2)c1Cl | 1.19 (inactive)
36 | CCOc1cc(Oc2ccc(C(F)(F)F)cc2Cl)ccc1[N+](=O)[O-] | 0.874 (inactive)
37 | CCC(CC)Nc1c([N+](=O)[O-])cc(C)c(C)c1[N+](=O)[O-] | 0.819 (inactive)
38 | CC(C)N1C(=O)N(c2ccccc2)CS/C1=N\C(C)(C)C | 0.913 (inactive)
39 | N#Cc1c(Cl)c(Cl)c(Cl)c(C#N)c1Cl | 1.11 (inactive)
40 | OC(Cn1cncn1)(c1ccc(F)cc1)c1ccccc1F (stereo not given) | 1.15 (inactive)
